Results: PubChem BioAssay (EPA / NIEHS)
The source made the active and inactive calls. The calls were made as follows: active = hit-call score of the fitted dose curve at least 0.9, where 1 is the maximum; inactive = score below 0.9.

Key:
Conditions in all cases: mRNA level, 48 h; actives raise or lower the signal
[1] = read-out: Apoptosis regulator Bcl-2 (Homo sapiens) (UniProt P10415); assay: LTEA_HepaRG_BCL2: Life Technologies and Expression Analysis (LTEA) Assay for Bcl-2 gene using HepaRG (AID 2283475);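 also: BCL2 transcript by TaqMan qRT-PCR normalised to ACTB GAPDH and POLR2A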
Outline: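 Each chemical was tested in duplicate on HepaRG cultures held in serum-free induction medium for 48 h, highest concentration 100 uM with half-log dilutions. Transcript levels came from multiplexed qRT-PCR, normalised to housekeeping genes; activity was scored in either direction relative to DMSO.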

Caspase-3 (Homo sapiens) = Caspase-3 (Homo sapiens) (UniProt P42574); assay: LTEA_HepaRG_CASP3: Life Technologies and Expression Analysis (LTEA) Assay for cysteine-aspartic acid protease (CASP3) using HepaRG (AID 2283477)
Outline: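 Transcript-level assay: CASP3 mRNA in human HepaRG after 48 h treatment, eight half-log concentrations from 100 uM in 0.5% DMSO, quantified by qRT-PCR.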

[2] = read-out: Cytochrome P450 (CYP24A1), CYP24A1 (gene 1591); assay: LTEA_HepaRG_CYP24A1: Life Technologies and Expression Analysis (LTEA) Assay for Cytochrome P450 (CYP24A1) using HepaRG (AID 2283478)
Outline: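 Gene expression of CYP24A1 by TaqMan qRT-PCR in HepaRG after 48 h treatment, highest concentration 100 uM; activity fitted in both directions relative to DMSO vehicle.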

[3] = read-out: Cytochrome P450 (CYP1A2), CYP1A2 (gene 1544); assay: LTEA_HepaRG_CYP1A2: Life Technologies and Expression Analysis (LTEA) Assay for Cytochrome P450 (CYP1A2) using HepaRG (AID 2283479);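 as to AC50: TaqMan qRT-PCR transcript level normalized to ACTB GAPDH and POLR2A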
Outline: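 In duplicate wells, HepaRG cultures maintained in 0.5% DMSO were treated 48 h across an 8-point, half-log series topping at 100 uM; phenobarbital (1 mM) served as induction control. Expression was read by qRT-PCR.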

[4] = read-out: cysteine-aspartic acid protease (CASP8), CASP8 (gene 841); assay: LTEA_HepaRG_CASP8: Life Technologies and Expression Analysis (LTEA) Assay for cysteine-aspartic acid protease (CASP8) using HepaRG (AID 2283480)
Outline: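 Concentration-response in duplicate up to 100 uM (half-log steps, 0.5% DMSO) on differentiated HepaRG cultures for 48 h. Expression change of CASP8 mRNA is determined by TaqMan qRT-PCR with housekeeping-gene normalization.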

[5] = read-out: Cytochrome P450 (CYP2B6), CYP2B6 (gene 1555); assay: LTEA_HepaRG_CYP2B6: Life Technologies and Expression Analysis (LTEA) Assay for Cytochrome P450 (CYP2B6) using HepaRG (AID 2283481)
Outline: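 Human HepaRG, 48 h dosing, 0.5% DMSO vehicle, top dose 100 uM. CYP2B6 transcript by qRT-PCR, housekeeping-normalized, bidirectional curve fit.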

[6] = read-out: Cytochrome P450 2C19 (Homo sapiens) (UniProt P33261); assay: LTEA_HepaRG_CYP2C19: Life Technologies and Expression Analysis (LTEA) Assay for CYP2C19 using HepaRG (AID 2283482)
Outline: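 Endpoint: CYP2C19 mRNA change, bidirectional fit vs 0.5% DMSO. Cells: HepaRG, 48 h exposure, eight-point series topping at 100 uM. Quantitation: qRT-PCR normalized to ACTB, GAPDH, POLR2A.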

CYP2C8 (gene 1558) = assay: LTEA_HepaRG_CYP2C8: Life Technologies and Expression Analysis (LTEA) Assay for CYP2C8 using HepaRG (AID 2283483)
Outline: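 This is a transcriptional endpoint in HepaRG cultures: 48 h exposure, highest concentration 100 uM. CYP2C8 mRNA is quantified by TaqMan qRT-PCR.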

CYP2C9 (gene 1559) = assay: LTEA_HepaRG_CYP2C9: Life Technologies and Expression Analysis (LTEA) Assay for CYP2C9 using HepaRG (AID 2283484)
Outline: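 Eight-point concentration-response (highest 100 uM, half-log dilutions) in HepaRG cells for 48 h; CYP2C9 expression by qRT-PCR normalized to ACTB, GAPDH, POLR2A. Bidirectional fit, DMSO baseline.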

Measured: AC50

Cytochrome P450 2C19 (Homo sapiens), sequence (P33261 whole entry, looked up): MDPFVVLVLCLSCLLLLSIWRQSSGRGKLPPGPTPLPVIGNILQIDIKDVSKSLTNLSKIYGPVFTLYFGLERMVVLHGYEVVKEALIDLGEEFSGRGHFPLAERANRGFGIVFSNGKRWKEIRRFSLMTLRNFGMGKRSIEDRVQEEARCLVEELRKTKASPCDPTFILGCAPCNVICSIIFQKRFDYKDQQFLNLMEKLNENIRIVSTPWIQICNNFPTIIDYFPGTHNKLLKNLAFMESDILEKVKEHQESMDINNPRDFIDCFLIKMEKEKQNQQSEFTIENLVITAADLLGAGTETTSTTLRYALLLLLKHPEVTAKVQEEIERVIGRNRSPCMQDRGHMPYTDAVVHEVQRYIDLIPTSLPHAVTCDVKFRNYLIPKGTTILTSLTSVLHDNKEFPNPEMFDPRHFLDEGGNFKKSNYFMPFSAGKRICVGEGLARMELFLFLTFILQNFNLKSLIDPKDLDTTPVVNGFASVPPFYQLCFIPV
Apoptosis regulator Bcl-2 (Homo sapiens), sequence (P10415 whole entry, looked up): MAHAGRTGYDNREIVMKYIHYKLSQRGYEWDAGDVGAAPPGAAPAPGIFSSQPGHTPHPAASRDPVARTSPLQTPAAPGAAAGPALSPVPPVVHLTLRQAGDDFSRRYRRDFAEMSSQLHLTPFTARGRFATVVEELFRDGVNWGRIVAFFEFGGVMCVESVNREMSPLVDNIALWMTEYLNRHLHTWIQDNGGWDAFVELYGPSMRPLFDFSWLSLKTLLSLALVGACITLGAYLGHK
Caspase-3 (Homo sapiens), sequence (P42574 whole entry, looked up): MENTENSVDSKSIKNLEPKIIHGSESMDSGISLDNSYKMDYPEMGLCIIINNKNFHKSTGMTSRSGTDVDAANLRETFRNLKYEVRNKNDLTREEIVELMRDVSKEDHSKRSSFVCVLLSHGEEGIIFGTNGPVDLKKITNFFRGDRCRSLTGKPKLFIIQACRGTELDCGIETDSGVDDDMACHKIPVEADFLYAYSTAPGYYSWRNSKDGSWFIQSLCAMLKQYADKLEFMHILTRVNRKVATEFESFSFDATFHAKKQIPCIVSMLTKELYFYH

Cc1occc1C(=O)Nc1ccc(C(=O)N2CCC(F)(F)/C(=C\C(=O)N3CCC(N4CCCCC4)CC3)c3ccccc32)cc1
active: [3] 18.4 µM | [5] 47.4 µM | [6] 43.7 µM | CYP2C8 (gene 1558) 56.5 µM | CYP2C9 (gene 1559) 44.2 µM
inactive: [1] | Caspase-3 (Homo sapiens) | [2] | [4]

O=C1CCC(C2CCCCC2)CC1
inactive: [1] | Caspase-3 (Homo sapiens) | [2] | [4] | [5] | [6] | CYP2C8 (gene 1558) | CYP2C9 (gene 1559)
active: [3] 72.5 µM

CC(=O)N1CCN(c2ccc(OC[C@H]3CO[C@](Cn4ccnc4)(c4ccc(Cl)cc4Cl)O3)cc2)CC1
active: [1] 11.5 µM | [3] 26 µM | [4] 82.8 µM | [5] 12.7 µM | CYP2C8 (gene 1558) 22.9 µM | CYP2C9 (gene 1559) 12.7 µM
inactive: Caspase-3 (Homo sapiens)

Cc1cccc2ccccc12
inactive: [1] | Caspase-3 (Homo sapiens) | [2] | [3] | [4] | [5] | [6] | CYP2C8 (gene 1558) | CYP2C9 (gene 1559)

c1ccc(C[n+]2cccc3ccccc32)cc1
inactive: Caspase-3 (Homo sapiens) | [2] | [3] | [4]
active: [1] 35.1 µM | [5] 50 µM | [6] 50 µM | CYP2C8 (gene 1558) 30 µM | CYP2C9 (gene 1559) 31 µM

CC/C(=C(/CC)c1ccc(O)cc1)c1ccc(O)cc1
inactive: [1] | [2] | CYP2C8 (gene 1558)
active: Caspase-3 (Homo sapiens) 93 µM | [4] 93.2 µM | [5] 82.4 µM

CCCCCCCCCCCCO
inactive: [1] | Caspase-3 (Homo sapiens) | [2] | [3] | [4] | [5] | [6] | CYP2C8 (gene 1558) | CYP2C9 (gene 1559)

CC[C@@H]1C[C@H](N(Cc2cc(C(F)(F)F)cc(C(F)(F)F)c2)C(C)=O)c2cc(C(F)(F)F)ccc2N1C(=O)OC(C)C
inactive: [1] | Caspase-3 (Homo sapiens) | [2] | [4] | CYP2C9 (gene 1559)
active: [3] 21.3 µM | [5] 0.735 µM | [6] 0.507 µM | CYP2C8 (gene 1558) 0.814 µM

CCCCCCCC[Si](OCC)(OCC)OCC
inactive: [1] | Caspase-3 (Homo sapiens) | [2] | [3] | [4] | [5] | [6] | CYP2C8 (gene 1558) | CYP2C9 (gene 1559)

Cc1ccc(C(C)C)cc1
inactive: [1] | Caspase-3 (Homo sapiens) | [2] | [3] | [4] | [5] | [6] | CYP2C8 (gene 1558) | CYP2C9 (gene 1559)

Cc1cc2c(cc1C(F)(F)F)N(C(=O)Nc1ccc(Oc3cccnc3C)nc1)CC2
inactive: [1] | Caspase-3 (Homo sapiens) | [2] | [6] | CYP2C8 (gene 1558)
active: [3] 2.31 µM | [4] 73.6 µM | [5] 12.2 µM | CYP2C9 (gene 1559) 46 µM

NC(=O)c1nc(-c2cccc(-c3cc(F)ccc3OCC(F)(F)C(F)(F)F)c2)n[nH]1
inactive: [1] | Caspase-3 (Homo sapiens) | [2] | [3] | [4] | [5] | [6] | CYP2C8 (gene 1558) | CYP2C9 (gene 1559)

c1ccc2ccccc2c1
active: [5] 12.1 µM
inactive: [1] | Caspase-3 (Homo sapiens) | [2] | [3] | [4] | [6] | CYP2C8 (gene 1558) | CYP2C9 (gene 1559)

CCOC(=O)O[C@H](C)OC(=O)c1ccc2c(c1)cc(C(=O)NC1CCN(C(C)C)CC1)n2Cc1cc(-c2ccc(Cl)s2)on1
inactive: [1] | Caspase-3 (Homo sapiens) | [2] | [4] | [5] | [6] | CYP2C8 (gene 1558) | CYP2C9 (gene 1559)
active: [3] 69.7 µM

CCCOC(=O)c1cc(O)c(O)c(O)c1
active: [5] 0.674 µM | [6] 0.793 µM
inactive: [1] | Caspase-3 (Homo sapiens) | [2] | [3] | [4] | CYP2C8 (gene 1558) | CYP2C9 (gene 1559)

NCc1cccc(C2CCN(C(=O)c3ccc(C#Cc4ccccc4F)o3)CC2)c1
active: [3] 90 µM | [4] 78 µM | [5] 83 µM | [6] 89.3 µM | CYP2C8 (gene 1558) 94 µM | CYP2C9 (gene 1559) 91.7 µM
inactive: [1] | Caspase-3 (Homo sapiens) | [2]

OCCO
active: Caspase-3 (Homo sapiens) 9.97 µM
inactive: [1] | [2] | [3] | [4] | [5] | [6] | CYP2C8 (gene 1558) | CYP2C9 (gene 1559)

CCCCOC(=O)c1ccc(O)cc1
inactive: [1] | Caspase-3 (Homo sapiens) | [2] | [3] | [4] | [5] | [6] | CYP2C8 (gene 1558) | CYP2C9 (gene 1559)

CCCCCCCCCCCO
inactive: [1] | Caspase-3 (Homo sapiens) | [2] | [3] | [4] | [5] | [6] | CYP2C8 (gene 1558) | CYP2C9 (gene 1559)

CCCCCCCCOC(=O)c1cc(O)c(O)c(O)c1
active: [3] 39.5 µM
inactive: [1] | Caspase-3 (Homo sapiens) | [2] | [4] | [5] | [6] | CYP2C8 (gene 1558) | CYP2C9 (gene 1559)
